Data as given in PubChem BioAssay AID588338 (NMMLSC, 2011).
Several values for one entry are separate records, joined by “and”; a condition that tells them apart may be missing. Equal values may be shown once. Out of some 1,300 compounds screened, about 20 (2%) were called active. These entries were drawn from the full list. Values without a mark were called inactive.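 How the source made its calls: active means inhibition above 50%, about 3 SD of the inhibition seen with non-fluorescent compounds; inactive means the rest.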

Assay: interference with GST/GSH bead binding – biochemical, cherry pick 1, flow cytometry, artefact control for arrestin-AP2 inhibitor project, confirmation (AID 588338);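 further: fluorescein maleimide labelled GST captured on 4 micron glutathione beads; higher means more loss of bead fluorescence from quenching or blocked binding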
Conditions: GST-fluorescein binding to GSH beads, fluorescence, counter-screen; at 10 µM; stronger effect = higher value

| SMILES | inhibition |
| --- | --- |
| CN(C(=O)COC(=O)c1cc(=O)[nH]c2ccccc12)C1CCCCC1 | -4.98% |
| NS(=O)(=O)c1ccc2nc(NC(=O)C3=COCCO3)sc2c1 | -9.07% |
| CC(Oc1ccccc1)C(=O)NN1Cc2ccccc2C1=N (stereo not given) | -4.56% |
| COc1ccc(CCNc2ncnc3c2nnn3Cc2ccccc2)cc1 | 4.82% |
| Cc1ccc(S(=O)(=O)/N=C(/Nc2ccccn2)c2ccc(Cl)cc2)cc1 | -4.23% |
| COc1ccc(/C=C2\SC(=S)N(CCC(=O)Nc3ccccn3)C2=O)cc1OC | -0.03% |
| Cc1ccc(Nc2ccc(C(N)=O)cc2[N+](=O)[O-])cc1 | -6.5% |
| CN1C(=O)/C(=C/c2ccco2)SC1=Nc1cccc(C(=O)O)c1 | 0.38% |
| Cc1ccc(C)c(NC(=S)NNC(=S)Nc2ccc(C(C)C)cc2)c1 | 0.62% |
| Cc1cccc(NC(=S)NC(=O)c2ccc(Br)o2)c1 | -2.99% |
| Cc1cc(C(=O)OCC(=O)c2c(N)n(C)c(=O)n(C)c2=O)c(C)o1 | -2.19% and 1.72% |
| CC(C)(C)c1ccc(C(=O)NCCn2c(N)c(C#N)c3nc4ccccc4nc32)cc1 | 1.49% |
| Cc1ccc(OCCCCc2c(C)n[nH]c2C)cc1 | -8.59% |
| COc1cccc(-n2c(SCC(=O)c3c[nH]c4ccccc34)nc3ccccc3c2=O)c1 | 57.9% (active) |
| CCCc1ccc(-c2csc(NC(=O)Cc3cccs3)n2)cc1 | -4.6% |
| COCCNC(=O)Nc1ccc2nc(-c3ccco3)c(-c3ccco3)nc2c1 | 22.4% |
| CCOC(=O)N1CCN(C(=O)CNC(=O)Cc2ccc(Cl)cc2)CC1 | -12.7% |
| O=C(NCc1ccco1)c1ccc(CS(=O)(=O)Cc2ccc(F)cc2)o1 | -8.88% |
| CCOc1ccc(-c2nnc(-c3ccco3)o2)cc1 | -7.89% |
| CC(NC(=O)c1cc2cc(Cl)ccc2oc1=N)c1ccccc1 (stereo not given) | -2.36% |
| NC(=O)C1CCN(C(=O)CC2C(=O)NCCN2Cc2cccc(Oc3ccccc3)c2)CC1 (stereo not given) | -3.68% |
| CCn1c(=O)n(CC)c2cc(N3CCCC3)c(NC(=O)c3ccccc3Br)cc21 | -4.23% |
| Brc1ccccc1C1Nc2cccc3cccc(c23)N1 | 1.35% |
| Cc1ccc(CN2C(=O)CCC2C(=O)NCCCN2CCCCC2C)cc1 (stereo not given) | -11.5% |
| C/C(=N\Nc1ccc([N+](=O)[O-])cc1)c1ccc(-n2nncc2C(C)(C)C)cc1 | 2.54% |
